Measurements reported in PubChem BioAssay AID1159580 (chemical genetic matrix, 2015).
“And” between values parts separate entries of the source, which are not always exact repeats. Identical values can stand only once. In all, about 5,500 compounds went through this assay and about 2,000 (36%) were called active. About 18% were inconclusive and are not listed. Rule as the data show it: active = normalized growth mostly below about 0.91 (no sharp cut-off); inconclusive = no clear call, values can overlap the other calls; inactive = mostly above about 0.92. The list shows a part of the results.

Assay: chemical genetic growth profiling, strain panel (AID 1159580);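 also: tested at 20 µM; growth read once vehicle control cultures reached saturation at 30 °C; 1 = growth at the plate median or of vehicle wells; lower values mean less growth of the strain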
Conditions: growth OD

Measured: normalized growth

NC1(C(=O)O)CCC1
active: S. cerevisiae deletion strains, locus YGR229C, strain SMI1, active compounds read low 0.717 | S. cerevisiae deletion strains, locus YJR043C, strain POL32, active compounds read low 0.83 | S. cerevisiae deletion strains, locus YLR418C, strain cdc73, active compounds read low 0.732 | S. cerevisiae deletion strains, locus YNL307C, strain MCK1, active compounds read low 0.894
inactive: S. cerevisiae deletion strains, locus YAL013W, strain DEP1, active compounds read low 0.911 | S. cerevisiae deletion strains, locus YBR021W, strain FUR4, active compounds read low 0.992 | S. cerevisiae deletion strains, locus YBR229C, strain ROT2, active compounds read low 1.01 | S. cerevisiae deletion strains, locus YCL029C, strain bik1, active compounds read low 0.997 | S. cerevisiae deletion strains, locus YDL035C, strain GPR1, active compounds read low 0.956 | S. cerevisiae deletion strains, locus YDL074C, strain BRE1, active compounds read low 0.836 | S. cerevisiae deletion strains, locus YDL101C, strain DUN1, active compounds read low 0.992 | S. cerevisiae deletion strains, locus YDL134C, strain PPH21, active compounds read low 1.01 | S. cerevisiae deletion strains, locus YDL185W, strain tfp1, active compounds read low 0.974 | S. cerevisiae deletion strains, locus YDL192W, strain arf1, active compounds read low 0.974 | S. cerevisiae deletion strains, locus YDR101C, strain arx1, active compounds read low 0.966 | S. cerevisiae deletion strains, locus YDR150W, strain NUM1, active compounds read low 1 | S. cerevisiae deletion strains, locus YDR162C, strain NBP2, active compounds read low 0.99 | S. cerevisiae deletion strains, locus YDR318W, strain mcm21, active compounds read low 0.963 | S. cerevisiae deletion strains, locus YDR388W, active compounds read low 0.988 | S. cerevisiae deletion strains, locus YDR502C, strain sam2, active compounds read low 0.936 | S. cerevisiae deletion strains, locus YEL061C, strain CIN8, active compounds read low 1 | S. cerevisiae deletion strains, locus YER110C, active compounds read low 0.959 | S. cerevisiae deletion strains, locus YER155C, strain BEM2, active compounds read low 1.03 | S. cerevisiae deletion strains, locus YER167W, strain BCK2, active compounds read low 0.952 | S. cerevisiae deletion strains, locus YGL078C, strain dbp3, active compounds read low 0.996 | S. cerevisiae deletion strains, locus YGL086W, strain mad1, active compounds read low 0.955 | S. cerevisiae deletion strains, locus YGL248W, strain PDE1, active compounds read low 1.01 | S. cerevisiae deletion strains, locus YGR078C, strain PAC10, active compounds read low 0.868 | S. cerevisiae deletion strains, locus YGR135W, strain pre9, active compounds read low 0.915 | S. cerevisiae deletion strains, locus YGR252W, strain gcn5, active compounds read low 0.894 | S. cerevisiae deletion strains, locus YHR030C, strain SLT2, active compounds read low 0.996 and 1 | S. cerevisiae deletion strains, locus YHR079C, strain IRE1 (second series), active compounds read low 0.982 | S. cerevisiae deletion strains, locus YHR079C, strain IRE1, active compounds read low 1.01 | S. cerevisiae deletion strains, locus YHR094C, strain hxt1, active compounds read low 0.992 | S. cerevisiae deletion strains, locus YHR129C, strain ARP1, active compounds read low 0.971 | S. cerevisiae deletion strains, locus YHR200W, strain rpn10, active compounds read low 0.968 | S. cerevisiae deletion strains, locus YIL066C, strain RNR3, active compounds read low 0.966 | S. cerevisiae deletion strains, locus YIL073C, strain SPO22, active compounds read low 0.895 | S. cerevisiae deletion strains, locus YIL125W, strain kgd1, active compounds read low 0.996 | S. cerevisiae deletion strains, locus YIR030C, strain dcg1, active compounds read low 0.988 | S. cerevisiae deletion strains, locus YJL095W, strain BCK1, active compounds read low 0.88 and 0.998 | S. cerevisiae deletion strains, locus YJL134W, strain LCB3, active compounds read low 0.997 | S. cerevisiae deletion strains, locus YJL168C, strain set2, active compounds read low 0.978 | S. cerevisiae deletion strains, locus YJL187C, strain SWE1 (second series), active compounds read low 0.997 | S. cerevisiae deletion strains, locus YJR066W, strain TOR1, active compounds read low 0.932 | S. cerevisiae deletion strains, locus YJR075W, strain HOC1, active compounds read low 0.891 | S. cerevisiae deletion strains, locus YKL009W, strain mrt4, active compounds read low 0.98 | S. cerevisiae deletion strains, locus YKL068W, active compounds read low 0.996 | S. cerevisiae deletion strains, locus YKL085W, strain MDH1 (second series), active compounds read low 1.01 | S. cerevisiae deletion strains, locus YKL085W, strain MDH1, active compounds read low 1.01 | S. cerevisiae deletion strains, locus YKL190W, strain CNB1, active compounds read low 0.981 | S. cerevisiae deletion strains, locus YKR001C, strain vps1, active compounds read low 0.92 | S. cerevisiae deletion strains, locus YLR039C, strain RIC1, active compounds read low 0.991 | S. cerevisiae deletion strains, locus YLR058C, strain SHM2, active compounds read low 1.01 | S. cerevisiae deletion strains, locus YLR102C, strain apc9, active compounds read low 0.986 | S. cerevisiae deletion strains, locus YLR113W, strain HOG1, active compounds read low 0.996 | S. cerevisiae deletion strains, locus YLR262C, strain YPT6, active compounds read low 1.1 | S. cerevisiae deletion strains, locus YLR268W, strain sec22, active compounds read low 0.951 | S. cerevisiae deletion strains, locus YLR330W, strain CHS5, active compounds read low 1 | S. cerevisiae deletion strains, locus YLR342W, strain FKS1 (second series), active compounds read low 0.955 | S. cerevisiae deletion strains, locus YLR371W, strain rom2, active compounds read low 0.995 | S. cerevisiae deletion strains, locus YML016C, strain PPZ1, active compounds read low 0.994 | S. cerevisiae deletion strains, locus YML032C, strain rad52, active compounds read low 0.977 | S. cerevisiae deletion strains, locus YML124C, strain tub3, active compounds read low 0.994 | S. cerevisiae deletion strains, locus YMR078C, strain ctf18, active compounds read low 0.988 | S. cerevisiae deletion strains, locus YMR223W, strain ubp8, active compounds read low 0.935 | S. cerevisiae deletion strains, locus YMR263W, strain SAP30, active compounds read low 0.929 | S. cerevisiae deletion strains, locus YMR307W, strain GAS1, active compounds read low 0.986 | S. cerevisiae deletion strains, locus YNL067W, strain RPL9B, active compounds read low 0.952 | S. cerevisiae deletion strains, locus YNL128W, strain TEP1, active compounds read low 0.986 | S. cerevisiae deletion strains, locus YNL153C, strain GIM3, active compounds read low 0.883 | S. cerevisiae deletion strains, locus YNL183C, strain NPR1, active compounds read low 0.916 | S. cerevisiae deletion strains, locus YNL233W, strain BNI4, active compounds read low 0.92 | S. cerevisiae deletion strains, locus YNL250W, strain rad50, active compounds read low 0.948 | S. cerevisiae deletion strains, locus YNL271C, strain bni1, active compounds read low 0.966 | S. cerevisiae deletion strains, locus YNL298W, strain CLA4, active compounds read low 0.981 | S. cerevisiae deletion strains, locus YNL322C, strain KRE1, active compounds read low 0.997 | S. cerevisiae deletion strains, locus YNR052C, strain pop2, active compounds read low 0.999 | S. cerevisiae deletion strains, locus YOL006C, strain TOP1, active compounds read low 0.934 | S. cerevisiae deletion strains, locus YOL012C, strain htz1 1.73 | S. cerevisiae deletion strains, locus YOL147C, strain pex11, active compounds read low 0.99 | S. cerevisiae deletion strains, locus YOR061W, strain CKA2, active compounds read low 1 | S. cerevisiae deletion strains, locus YOR069W, strain VPS5, active compounds read low 1 | S. cerevisiae deletion strains, locus YOR136W, strain idh2, active compounds read low 0.973 | S. cerevisiae deletion strains, locus YOR144C, strain elg1, active compounds read low 0.994 | S. cerevisiae deletion strains, locus YOR184W, strain ser1, active compounds read low 0.875 | S. cerevisiae deletion strains, locus YOR231W, strain MKK1, active compounds read low 0.989 | S. cerevisiae deletion strains, locus YOR316C, strain cot1, active compounds read low 0.987 | S. cerevisiae deletion strains, locus YPL055C, strain LGE1, active compounds read low 0.876 | S. cerevisiae deletion strains, locus YPL241C, strain CIN2, active compounds read low 0.998 | S. cerevisiae deletion strains, locus YPL256C, strain CLN2, active compounds read low 0.995 | S. cerevisiae deletion strains, locus YPR119W, strain clb2, active compounds read low 0.999 | S. cerevisiae deletion strains, locus YPR141C, strain kar3, active compounds read low 0.981 | S. cerevisiae deletion strains, locus YPR163C, strain tif3, active compounds read low 0.996 | S. cerevisiae deletion strains, locus YPR167C, strain met16, active compounds read low 0.992 | S. cerevisiae deletion strains, strain wtn01, active compounds read low 0.927 | S. cerevisiae strains, strain wild type, active compounds read low 0.925
